HSP90 refold inh: HSP90 refolding inhibition in rabbit reticulocyte lysate. inhibition, % at 5.6 µM. 290,000 tested, 0.91% active. luciferase refolding luminescence, 3 h;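 active = inhibition above the screen-wide mean plus 3 SD, computed separately per campaign, cut at about 16% in these data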;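 also: inhibitors lower the luminescence because luciferase stays unfolded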
SENP8 block-1: SENP8 (human) protease inhibition; Q96LD8; inhibition, % at 20 µM; recombinant SENP8, Nedd8 substrate fluorescence; AID 602440; 360,000 tested, 0.64% active; in the data active = inhibition mostly above about 40%, no sharp cut-off; inactive = mostly below about 27%
SENP6 inh: inhibitors of human SENP6 protease. Q9GZR1. Recombinant SENP6 catalytic domain, aminoluciferin luminescence. inhibition, % at 10 µM. 330,000 tested, 1.8% active. AID 2599;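 active = inhibition above about 50% at the single tested dose, limit read from the data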
Target sequence (Q9GZR1 628-1112 limits assumed): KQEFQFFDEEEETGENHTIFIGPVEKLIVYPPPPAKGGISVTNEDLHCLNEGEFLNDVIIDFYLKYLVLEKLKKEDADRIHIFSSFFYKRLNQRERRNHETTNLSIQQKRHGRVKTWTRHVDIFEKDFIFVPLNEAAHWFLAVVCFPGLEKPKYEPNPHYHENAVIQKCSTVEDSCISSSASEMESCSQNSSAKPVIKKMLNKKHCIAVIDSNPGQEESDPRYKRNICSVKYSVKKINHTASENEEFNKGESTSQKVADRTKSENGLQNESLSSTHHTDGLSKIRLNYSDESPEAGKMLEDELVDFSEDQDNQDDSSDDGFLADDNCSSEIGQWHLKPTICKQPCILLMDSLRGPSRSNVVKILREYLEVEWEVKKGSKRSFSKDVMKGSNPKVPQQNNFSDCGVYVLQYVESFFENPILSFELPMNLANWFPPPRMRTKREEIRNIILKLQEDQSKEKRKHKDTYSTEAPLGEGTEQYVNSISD
Platelet DG rel: platelet dense granule release activity. 300,000 tested, 0.22% active. AID 1663. human platelet-rich plasma, SFLLRN dense granule ATP release, luminescence. inhibition, %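 (compounds screened at 7.5 µM in platelet-rich plasma)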;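 active = mean replicate score, as percent of positive control, at or above 50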
SENP8 block-2: inhibitors of human SENP8 protease. Q96LD8. purified SENP8, Z-RLRGG-aminoluciferin cleavage, luminescence. inhibition, % at 10 µM. 330,000 tested, 1.2% active. AID 2540; in the data active = inhibition above about 50%
SENP7 inh: blocks the human protease SENP7. 330,000 tested, 1.5% active. inhibition, % at 5 µM. Q9BQF6. AID 434973. recombinant SENP7, Z-RLRGG-aminoluciferin luminescence, 40 min;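 active = inhibition above about 50% at the single test dose, limit read from the data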
SENP8 conf: confirmation of human SENP8 protease inhibitors; shares compounds with SENP7 inh; Recombinant SENP8, Z-RLRGG-aminoluciferin luminescence, 60 min; inhibition, % at 12.5 µM; 6,200 tested, 40% active;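 active = mean inhibition across replicates above about 50%, limit read from the data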
SENP6 conf: human SENP6 inhibition, confirmed; shares compounds with SENP7 inh; recombinant SENP6, Z-RLRGG-aminoluciferin luminescence; inhibition, % at 12.5 µM; 6,200 tested, 58% active; AID 488915
SENP7 conf: human SENP7 inhibition, confirmed | recombinant SENP7, Z-RLRGG-aminoluciferin luminescence, 40 min | 6,200 tested, 69% active | shares compounds with SENP7 inh | inhibition, % at 12.5 µM
Casp3 SENP sel: inhibits human caspase-3 in SENP selectivity test | shares compounds with SENP7 inh | purified caspase-3, Z-DEVD-aminoluciferin luminescence, 60 min | inhibition, % at 12.5 µM | 6,200 tested, 60% active;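 active = mean inhibition above about 50%, limit read from the data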
Target sequence (P42574 28-227 limits assumed): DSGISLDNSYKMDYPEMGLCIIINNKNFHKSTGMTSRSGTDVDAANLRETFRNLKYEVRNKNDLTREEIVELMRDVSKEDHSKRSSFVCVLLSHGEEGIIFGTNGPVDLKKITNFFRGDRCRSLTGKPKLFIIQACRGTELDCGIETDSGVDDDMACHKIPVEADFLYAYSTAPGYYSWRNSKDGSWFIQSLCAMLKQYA
SENP luc ctr: interferes with luciferase luminescence in SENP counter-screen; inhibition, % at 12.5 µM; AID 488919; 6,200 tested, 39% active; shares compounds with SENP7 inh; Pre-incubated SENP8/Z-RLRGG-aminoluciferin, luciferase luminescence interference;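 active = mean inhibition above about 50% when retested at one dose, limit read from the data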
A number is an active result; n = inactive; x = not tested or not shown. Sampled rows, rich in hits. Any-hit rate of the full collection: about 2.8%.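 The calls were made as follows, unless noted: active = mean inhibition above about 50% in the one-dose retest (limit read from the data); inactive = the rest.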

SMILES | HSP90 refold inh | SENP8 block-1 | SENP6 inh | Platelet DG rel | SENP8 block-2 | SENP7 inh | SENP8 conf | SENP6 conf | SENP7 conf | Casp3 SENP sel | SENP luc ctr
COc1cccc2cc(-c3nnc(-c4ccccc4)o3)c(=O)oc12 | n | n | 92 | n | 74 | 90 | n | n | n | n | n
O=C(c1ccccc1)C1CCN(C(=O)C2CCC(=O)N(Cc3ccccc3F)C2)CC1 (stereo not given) | n | n | n | n | n | n | x | x | x | x | x
c1ccc2nc(-c3ccncc3)ccc2c1 | n | n | 53 | n | n | n | n | n | 60 | 67 | n
Cc1cc(C)n(-c2ccc(NC(=O)C3CCCCN3C(=O)c3sccc3C)cc2)n1 (stereo not given) | n | n | n | n | n | n | x | x | x | x | x
COc1ccccc1CC(NC(C)=O)C(=O)NC1CCN(C(=O)c2ccc(C)cc2)CC1 (stereo not given) | n | n | n | n | n | n | x | x | x | x | x
Cc1noc(C)c1COc1cccc(C(=O)Nc2ccc(OCc3ccccc3)cc2)c1 | n | n | 57.1 | n | n | n | n | n | n | n | n
Cn1sc(NC(=O)c2ccccc2Cl)nc1=O | n | n | n | n | n | n | x | x | x | x | x
N=c1oc2cc(O)ccc2cc1C(=O)Nc1ccc(Cl)cc1 | n | n | 55 | n | 54 | n | n | n | n | n | n
Nc1nc2ccccc2n1/N=C/c1ccc2c(c1)OCO2 | n | n | 90 | n | 84 | 90 | 86 | 86 | 98 | 86 | 82
COc1ccccc1N1CCN(c2ccc(-c3ccccc3)nn2)CC1 | n | n | 94 | 54 | 95 | n | 79 | 89 | 98 | 90 | n
Cc1ccc(S(=O)(=O)/N=C2\C=C(Nc3ccc(O)cc3)C(=O)c3ccccc32)cc1 | x | 80 | 84 | x | 90 | 64 | 90 | 95 | 86 | 94 | n
O=C(COc1ccc(Cl)cc1Cl)Nc1ccc(C(=O)Nc2ccccc2C(=O)O)cc1 | n | n | n | n | n | n | x | x | x | x | x
OC(c1cccnc1)c1nc(-c2ccc3c(c2)OCO3)cs1 (stereo not given) | x | n | x | x | x | x | x | x | x | x | x
Cc1oncc1C(=O)Nc1ccc2ccccc2c1 | n | n | 88 | n | 67 | 81 | n | 65 | 96 | 75 | 77
COc1cccc(/C=N/Nc2nc(C)cc(=O)[nH]2)c1OC | n | n | n | n | n | n | x | x | x | x | x
NC(CC(=O)OC1CCCCC1)C(=O)OC1CCCCC1 (stereo not given) | n | n | 77 | n | n | n | n | n | n | n | n
Cn1cc(Br)c(C(=O)Nc2ncc(Br)s2)n1 | n | n | n | n | n | 70 | n | n | n | n | n
Fc1cccc(NC(=S)Nc2cccc3ccccc23)c1 | n | n | 57 | n | n | n | n | n | n | n | n
COc1ccc(-c2cn3cc(C)ccc3n2)cc1Br | n | n | 91 | n | 82 | 86 | n | 87 | 99 | 86 | n
CC(=O)N(C)c1ccc(NC(=S)Nc2ccccc2)cc1 | n | n | n | n | n | n | x | x | x | x | x
COc1ccc2cc(-c3csc(-c4cccnc4)n3)ccc2c1 | n | n | n | n | n | 67.1 | n | n | n | n | n
O=C(Oc1ccc(-c2cnc3ccccc3n2)cc1)c1cccc([N+](=O)[O-])c1 | n | n | n | n | n | n | x | x | x | x | x
COc1cc(/C=C2\SC(=S)N(Nc3ccccc3)C2=O)ccc1O | n | 52 | 93 | n | 89 | 72 | 95 | 96 | 100 | 78 | 94
CCNC(=S)NNC(=O)c1cc(-c2cccc(C)c2)nc2ccccc12 | n | n | 85 | n | 81 | 72 | 90 | 90 | 98 | 96 | 92
CC1CN(CCC(=O)Nc2ccccc2F)CC(C)O1 (stereo not given) | n | n | n | n | n | n | x | x | x | x | x
SMILES | HSP90 refold inh | SENP8 block-1 | SENP6 inh | Platelet DG rel | SENP8 block-2 | SENP7 inh | SENP8 conf | SENP6 conf | SENP7 conf | Casp3 SENP sel | SENP luc ctr
CCOC(=O)C(=O)Nc1ccc(OCc2ccccc2)cc1 | n | n | n | n | n | n | x | x | x | x | x
CCOc1ccc(NS(=O)(=O)c2ccc(C(=O)NCC(c3ccc(OC)cc3)N3CCCC3)cc2)cc1 (stereo not given) | x | n | n | n | n | n | x | x | x | x | x
COc1cccc(/C=C/C(=O)OCC(=O)NC2CC2)c1OC | x | n | n | x | n | n | x | x | x | x | x
Cc1nn(C(=O)c2cccc([N+](=O)[O-])c2)c(C)c1Cl | n | n | n | n | n | n | x | x | x | x | x
O=C(Nc1nncs1)C1CC(=O)N(CCc2ccc(F)cc2)C1 (stereo not given) | n | n | n | n | n | n | x | x | x | x | x
C/C(=N\NS(=O)(=O)c1ccc(C(C)(C)C)cc1)c1ccccc1 | n | n | n | n | n | n | x | x | x | x | x
COC(=O)c1cccc(NC(=O)c2cnoc2C)c1 | n | n | n | n | n | n | x | x | x | x | x
CC(C)CCN1C(=O)c2ccc(C(=O)Nc3ccc(O)cc3C(=O)O)cc2C1=O | n | n | n | n | n | n | x | x | x | x | x
O=C(Nc1cccnc1)c1sc2cccc(F)c2c1Cl | n | n | n | n | n | n | x | x | x | x | x
Cc1ccc(S(=O)(=O)Nc2ccc(N=Nc3ccc(O)cc3)cc2)cc1 | n | n | n | n | n | n | x | x | x | x | x
O=S(=O)(O)c1ccc(N=Nc2ccccc2)cc1 | n | n | 67 | n | 52 | 51 | n | n | 71 | 76 | 53
COCCN(C(=O)COC(=O)CCC1CCCCC1)c1c(N)n(Cc2ccccc2)c(=O)[nH]c1=O | x | n | x | x | x | x | x | x | x | x | x
CCSc1nnc(NC(=O)c2cccc(OCc3c(C)noc3C)c2)s1 | n | n | n | n | n | n | x | x | x | x | x
Clc1ccc(-c2nc3n(n2)Cc2ccccc2-3)cc1 | n | n | 63 | n | 87 | 99 | n | n | n | n | n
Cc1ccc(-n2c(C)cc(C3=NNC(=NC4CC4)SC3)c2C)cc1C | n | n | n | n | 56 | n | 82 | 84 | 93 | 74 | 53
O=C(O)c1cccc(COc2cccc3ccccc23)c1 | x | n | 97 | n | 97 | 96 | 98 | 100 | 103 | 84 | 99
Cc1ccc(-c2noc(COc3ccccc3C)n2)cc1 | n | n | n | n | n | n | x | x | x | x | x
O=C(CC(NC(=O)OCc1ccccc1)C(=O)OCc1ccccc1)OCc1ccccc1 (stereo not given) | x | n | x | x | x | x | x | x | x | x | x
CCOc1ccc(NC(=O)c2ccncc2)cc1 | n | n | 59.6 | n | n | n | n | n | n | n | n
CCN(CC)CCCNC(=O)c1c(O)c2c([nH]c1=O)CCCC2 | n | n | n | n | n | 59 | n | n | n | n | n
